Assay outcomes deposited in PubChem by several laboratories.
A selection: hits, their analogues and other compounds. The true share with any hit is near 2.6%.
EBV LMP1 NFkB: Epstein-Barr LMP1 NF-kappaB reporter inhibition | LMP1-induced NF-kappaB luciferase reporter cells, luminescence | inhibition, % at 12.5 µM | 0.69% of 350,000 active | AID 504558; in the data active = inhibition above about 41%; inconclusive = no clear call, values can overlap the other calls;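 also: 0% = neutral control wells and 100% = reference inhibitor control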
aDG glyco up: increases alpha dystroglycan glycosylation; Pro5-aDG cells, alpha-DG glycosylation AlphaScreen (IIH6); 0% Pro5, 100% B10-LARGE cell signal; activation, % at 10 µM; 0.22% of 360,000 active; AID 624168;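 active = activation of at least 8% versus controls, or a plate z-score of at least 8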;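 also: Pro5 are CHO cells carrying HIG-tagged alpha-DG that lacks glycosylation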
TWEAK-Fn14 inh: inhibitors of TWEAK-Fn14 interaction signaling; AID 1159606; inhibition, % at 10 µM; TWEAK-stimulated Fn14 reporter cells, luciferase luminescence, 8 h; 2% of 360,000 active; in the data active = inhibition above about 50%
TROY NFkB inh: TROY signaling inhibition | Q293 LMP1-TROYcd NF-kB luciferase reporter, 4 h | inhibition, % at 10 µM | 0.98% of 360,000 active;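 active = compounds whose plate-normalised and pattern-corrected inhibition of the luciferase reporter signal at the single screening dose is 50% or more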
HSP90 refold inh: blocks HSP90-mediated luciferase refolding in reticulocyte lysate; Rabbit reticulocyte lysate, luciferase refolding luminescence, 3 h; inhibition, % at 5.6 µM; 0.91% of 290,000 active; AID 1789;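 active = inhibition above the screen-wide mean plus 3 SD, computed separately per campaign, cut at about 16% in these data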;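 also: 0% = DMSO wells and 100% = 60 µM geldanamycin wells; inhibitors lower the luminescence because luciferase stays unfolded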
LGR2 antag: inhibitors of bursicon-induced Drosophila LGR2 receptor cAMP signaling; HEK293 LGR2, CRE-luciferase, bursicon-stimulated, 4 h; inhibition, % at 9.99 µM; 0.35% of 380,000 active;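 active = drop in luminescence signal, shown as inhibition above about 50% in the replicate tests, limit read from the data, passing the limit was not always enough; inconclusive = probably only some replicates passing the limit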;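 also: agonist challenge used bursicon conditioned medium at about half maximal strength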
HSP90 confirm: HSP90 inhibition, confirmation assay; shares compounds with HSP90 refold inh; rabbit reticulocyte lysate, luciferase refolding luminescence, 3 h; inhibition, % at 5.9 µM; 64% of 2,300 active; AID 1846; in the data active = inhibition above about 18%;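 also: 0% = vehicle wells and 100% = reference inhibitor wells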
luciferase ctr: counter-screen for HSP90 inhibitors: inhibitors of firefly luciferase | shares compounds with HSP90 refold inh | purified native firefly luciferase, luminescence | inhibition, % at 5.9 µM | 48% of 2,300 active | AID 1847;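 active = inhibition above the mean inhibition of all tested sample wells plus 3 SD, cut at about 10% in these data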;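 also: 0% = DMSO with luciferase and 100% = wells lacking luciferase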
Target sequence (P08659 whole entry, looked up): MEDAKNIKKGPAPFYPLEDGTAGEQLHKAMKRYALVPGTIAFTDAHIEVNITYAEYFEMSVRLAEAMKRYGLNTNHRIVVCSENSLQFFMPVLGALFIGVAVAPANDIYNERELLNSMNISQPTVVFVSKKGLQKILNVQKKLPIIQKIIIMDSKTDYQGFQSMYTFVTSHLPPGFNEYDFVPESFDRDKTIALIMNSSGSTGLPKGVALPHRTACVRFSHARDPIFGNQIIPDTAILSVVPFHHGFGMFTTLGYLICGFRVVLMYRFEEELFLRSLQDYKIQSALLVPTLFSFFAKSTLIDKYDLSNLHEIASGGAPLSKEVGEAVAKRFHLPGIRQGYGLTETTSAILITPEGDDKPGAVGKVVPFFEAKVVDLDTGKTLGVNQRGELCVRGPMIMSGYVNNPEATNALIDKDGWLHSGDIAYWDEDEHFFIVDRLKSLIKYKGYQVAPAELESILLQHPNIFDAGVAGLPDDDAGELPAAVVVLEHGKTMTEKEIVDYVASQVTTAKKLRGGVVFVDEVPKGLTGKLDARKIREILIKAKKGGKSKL
Active calls of the source: *; ? = inconclusive; nt = no result given.

SMILES	EBV LMP1 NFkB	aDG glyco up	TWEAK-Fn14 inh	TROY NFkB inh	HSP90 refold inh	LGR2 antag	HSP90 confirm	luciferase ctr
COc1cccc2cc(-c3csc(NC(=O)CCC(=O)NCCCN4CCC(C)CC4)n3)c(=O)oc12	26	0	59*	21	27*	-2	2	-15
CN(C)CCCNC(=O)C[C@H]1CC[C@H]2[C@@H](COC[C@@H](O)CN2CC2CCCCC2)O1	nt	nt	nt	nt	nt	12	nt	nt
COCC(=O)Nc1ccc2c(c1)C(=O)N(C)C[C@H](OC)[C@@H](C)CN(CC1CC1)[C@H](C)CO2	nt	nt	nt	nt	nt	-1	nt	nt
C[C@H]1CN([C@@H](C)CO)C(=O)c2cc(NC(=O)C3CCCCC3)ccc2O[C@@H]1CN(C)Cc1ccc2c(c1)OCO2	nt	nt	nt	nt	nt	20	nt	nt
N#CC1=C(N)Oc2n[nH]c(-c3cccs3)c2C1c1cccs1 (configuration not stated)	10	0	-2	-5	34*	nt	-9	-8
CN(C)C(=O)c1cccc(-c2ccc([C@H]3[C@@H](CO)N4CCCCN(CCC(F)(F)F)C[C@@H]34)cc2)c1	nt	nt	nt	nt	nt	-1	nt	nt
O=C(COc1ncnc2ccc(Br)cc12)Nc1ccc(N2CCOCC2)cc1	2	0	3	-11	-2	nt	nt	nt
CCCC#Cc1ccc([C@H]2[C@@H](CO)N(S(C)(=O)=O)[C@H]2C#N)cc1	nt	nt	nt	nt	nt	8	nt	nt
CCN(CC)CCn1c(=S)[nH]c2ccc(Cl)cc2c1=O	3	0	-2	3	45*	nt	-6	-13
COc1ccc(C(=O)/C=C/c2ccc(OC)c(COc3ccc(F)cc3)c2)cc1	-7	0	-4	-43	24*	-14	21*	-12
CS(=O)(=O)n1nc(-c2ccc(Cl)cc2)nc1N	-8	0	-8	-21	1	-8	nt	nt
O=C(N/N=C/c1ccc([N+](=O)[O-])o1)c1cc2c(ccc3ccccc32)o1	-109	3	35	14	0	-1	nt	nt
O=C(Cc1ccccn1)N[C@H]1CC[C@H](CC(=O)N2CCCCC2)O[C@H]1CO	nt	nt	nt	nt	nt	6	nt	nt
Cc1ccc2[nH]c(=O)c(COC(=O)C3CCCCC3)cc2c1	6	0	-9	4	44*	-13	-1	-16
NC1=NS(=O)(=O)NC1c1cccc(F)c1 (configuration not stated)	4	0	-3	3	-2	nt	nt	nt
CCN1C(=O)CC(N2CCC(c3nc4ccccc4[nH]3)CC2)C1=O (configuration not stated)	-2	0	-11	6	23*	-2	24*	5
COc1ccc(C/C(C)=N/NC(=S)Nc2ccccc2F)cc1	-8	0	71*	79*	36*	-33	48*	35*
O=C(C[C@H]1CC[C@@H](NC(=O)C2CC2)[C@@H](CO)O1)NCCCN1CCOCC1	nt	nt	nt	nt	nt	7	nt	nt
O=C1N/C(=N\S(=O)(=O)c2ccccc2)S/C1=C\c1cc([N+](=O)[O-])ccc1O	3	0	2	-10	54*	-2	-2	1
CC(C)C(=O)Nc1ccc(-c2nc3cccnc3o2)cc1	1	0	60*	13	26*	nt	30*	7
Cc1ccc(S(=O)(=O)Nc2ccc3c(c2)CC(=O)N([C@H](C)CO)C[C@H](C)[C@@H](CN(C)Cc2ccncc2)O3)cc1	nt	nt	nt	nt	nt	7	nt	nt
C[C@@H]1CN([C@@H](C)CO)C(=O)c2cc(C3=CCCC3)cnc2O[C@@H]1CN(C)S(=O)(=O)c1cn(C)cn1	nt	nt	nt	nt	nt	19	nt	nt
CCn1c(C)nc2cc(-c3nc4n(n3)Cc3ccccc3-4)ccc21	86*	0	105*	nt	88*	nt	97*	92*
Cc1c(/C(O)=C2/C(=O)C(=O)N(CCN3CCOCC3)C2c2cccs2)cnn1-c1ccccc1 (configuration not stated)	-5	0	53*	60*	45*	nt	47*	40*
O=c1c(Cl)c(N2CCCCC2)cnn1-c1nc2ccccc2[nH]1	78*	0	104*	82*	65*	nt	86*	80*
SMILES	EBV LMP1 NFkB	aDG glyco up	TWEAK-Fn14 inh	TROY NFkB inh	HSP90 refold inh	LGR2 antag	HSP90 confirm	luciferase ctr
Cc1nnsc1S(=O)c1ccc(F)cc1 (configuration not stated)	-1	0	18	-15	24*	5	-6	-11
Cc1ccc(Cl)cc1Nc1nc(-c2sc(NC(=O)c3cccc(Cl)c3)nc2C)cs1	nt	nt	nt	nt	65*	nt	44*	-20
COc1ccc(NC(=O)c2ccc3c(c2)OCO3)cc1	6	0	34	-24	19*	-26	27*	14*
COc1cc(C(C[N+](=O)[O-])c2c(N)n(C)c(=O)n(C)c2=O)ccc1O (configuration not stated)	9	2	28	32	-1	nt	nt	nt
CCc1ccc(S(=O)(=O)/N=C2\C=C(Nc3cccc(C(=O)O)c3)C(=O)c3ccccc32)cc1	-9	0	98*	-7	69*	-112	82*	-5
CN1CCN(C(=O)C[C@H]2C[C@H]3c4cc(NC(=O)Nc5ccccc5)ccc4O[C@H]3[C@@H](CO)O2)CC1	nt	nt	nt	nt	nt	13	nt	nt
Cc1cc(NC(=O)c2coc(=O)c(Br)c2)ccc1C(C)C	-23	0	47	-76	61*	49	81*	-21
CCC(=O)Nc1ccc(-c2ccc(N3CCC(C)CC3)nn2)cc1	-31	0	-10	25	3	nt	nt	nt
O=C(Nc1ccc(F)cc1)N1C[C@@H]2[C@H](c3ccccc31)[C@@H](CO)N2C(=O)c1ccncc1	nt	nt	nt	nt	nt	5	nt	nt
CCN(CC)c1ccc(/C=C(\C#N)c2ccccn2)cc1	-89	0	77*	71*	21*	nt	70*	60*
Cc1cccc(C(=O)O/N=C(\N)c2ccc(Cl)cc2)c1	-49	0	8	-21	-6	-17	nt	nt
CC(=NC1CC1)c1c(-c2ccccc2)[nH]n(-c2nc3ccccc3s2)c1=O	5	0	42	-7	5	nt	nt	nt
C[C@H](O)C#Cc1ccc([C@H]2[C@@H](CO)N3CCCCN(C(=O)c4ccc5c(c4)OCO5)C[C@H]23)cc1	nt	nt	nt	nt	nt	-9	nt	nt
CCOC(=O)c1cc(-c2ccccc2)sc1NC(=O)C(C)N1C(=O)NC(C)(c2ccc(Cl)cc2)C1=O (configuration not stated)	-11	0	-1	2	18*	nt	9	-6
CC(=O)Oc1ccccc1N(C(C)=O)S(=O)(=O)c1ccc(C)cc1	1	0	2	-5	3	11	nt	nt
Cn1c2ccccc2c(=O)n2c(=O)c3ccccc3cc12	nt	nt	nt	nt	19*	nt	23*	-1
Cc1ccc(/C=N/NC(=O)c2ccccn2)s1	17	0	51*	5	18*	?	31*	19*
Cc1ccc(NCc2nc3ccccc3n2C)c(C)c1	-1	0	42	-66	28*	1	45*	39*
C[C@@H]1CCCCO[C@H](CN(C)C)[C@@H](C)CN([C@@H](C)CO)C(=O)c2cc(NC(=O)NC3CCCCC3)ccc2O1	nt	nt	nt	nt	nt	-12	nt	nt
Cc1ccc2nc(NC(=S)NC(=O)c3ccco3)sc2c1	-16	1	41	16	2	10	nt	nt
